Source: PubChem BioAssay
HPGD inh – HPGD (human) dehydrogenase inhibition; P15428; purified HPGD, NADH fluorescence kinetic, PGE2 substrate; Potency, µM, most hits filed as inhibitors; hit rate 4.3% among 150,000; AID 894
Target sequence (P15428 whole entry, looked up): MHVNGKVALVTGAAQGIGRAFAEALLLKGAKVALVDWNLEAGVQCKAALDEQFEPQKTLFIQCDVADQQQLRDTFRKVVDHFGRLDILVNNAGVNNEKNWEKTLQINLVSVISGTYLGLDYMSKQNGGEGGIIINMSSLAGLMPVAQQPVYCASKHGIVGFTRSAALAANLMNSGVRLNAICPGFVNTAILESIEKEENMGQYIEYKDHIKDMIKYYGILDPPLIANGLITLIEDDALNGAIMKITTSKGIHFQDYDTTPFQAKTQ
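NADH formation kinetics: reaction with 30 uM PGE2 and 1 mM NAD+ (final), 20 nM enzyme, Tris-HCl pH 8 with Tween 20, after 15 min compound preincubation at room temperature. Fluorescence change, last versus first of five reads.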
ALDH1A1 inh – inhibitors of human aldehyde dehydrogenase 1A1; P00352; Purified ALDH1A1, NADH fluorescence, propionaldehyde substrate; Potency, µM (highest dose often 75.3 µM), actives largely listed as inhibitors; hit rate 7.3% among 220,000; AID 1030
IMPase inh – membrane-permeable compound that blocks inositol monophosphatase | P97697 | CHO-M1 cells, IP1 accumulation, HTRF TR-FRET ratio | inhibition (IP1 accumulation), % at 46.1 µM | 120,000 tested, under 10 active | AID 901; active = well fitted curve in the direction sought with a large enough effect in the signal ratio, not every such curve was filed as active; inconclusive = small, poorly fitted or top-dose-only effect, or a change in a side signal; inactive = no such curve, though single readings can be large or run the other way; the % refers to the signal ratio;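 also: cells stimulated with carbachol in lithium chloride buffer; higher means more IMPase inhibition seen as more IP1 and lower FRET ratio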
Target sequence (P97697 whole entry, looked up): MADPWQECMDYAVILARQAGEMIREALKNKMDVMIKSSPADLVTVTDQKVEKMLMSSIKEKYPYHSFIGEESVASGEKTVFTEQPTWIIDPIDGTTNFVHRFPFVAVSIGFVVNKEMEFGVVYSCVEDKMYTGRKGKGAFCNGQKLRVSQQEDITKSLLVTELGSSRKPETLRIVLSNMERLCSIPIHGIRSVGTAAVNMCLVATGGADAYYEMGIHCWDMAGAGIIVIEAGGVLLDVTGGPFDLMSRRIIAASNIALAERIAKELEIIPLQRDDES
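Seeded CHO-M1 cells were dosed with compound at up to 46 uM, stimulated with carbachol for 30 min, then lysed in IP-One detection reagents. Higher IP1 lowers the TR-FRET signal.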
A number is an active result; [ ] = remark or other dose. Only some compounds are listed: those with a hit (about 9% of all), similar ones and a draw of the others. Unless noted, calls follow the shape of the dose curve; as a rule, active = well fitted inhibition curve with a large enough effect (not every such curve was filed as active); inconclusive = small, poorly fitted or top-dose-only effect, or another doubt; inactive = no such curve, though single readings can be large or run the other way.

For CCN(CC)S(=O)(=O)c1ccc(OC)c(NC(=O)CSc2ccccc2)c1 the results were HPGD inh inactive, ALDH1A1 inh inactive and IMPase inh inactive.
CCOc1ccc(S(=O)(=O)NN)cc1 was read as HPGD inh inactive, ALDH1A1 inh 2µM and IMPase inh inactive.
CCOC(=O)c1cnc(-c2ccccc2)nc1Oc1ccccc1 was read as HPGD inh inactive, ALDH1A1 inh inactive and IMPase inh inactive.
For Cc1ccc(N=Cc2ccc(N(C)C)cc2)cc1C the results were ALDH1A1 inh 0.562µM.
`COc1ccc(-n2cnnc2SCC(=O)Nc2cc(S(=O)(=O)N3CCCCC3)ccc2C)cc1` gave HPGD inh inactive and ALDH1A1 inh inactive.
CCCN1C(=O)/C(=C/c2ccc(OCC(=O)OCC)cc2)NC1=S was read as ALDH1A1 inh 1µM.
For COc1ccc(NC(=O)CSc2nc(N)c3cc4c(nc3n2)CCCC4)cc1 the results were HPGD inh inactive and ALDH1A1 inh inconclusive.
Screening CCOC(=O)n1c(=O)[nH]c2ccc(Br)cc21 returned ALDH1A1 inh inactive.
C/C(CCC(=O)OC[C@@H]1O[C@H](C#Cc2ccccc2)C=C[C@@H]1Oc1ccc(C)cc1)=N/O[C@@H](C)c1cc(-c2c(C)cc(C)cc2C)no1 was read as ALDH1A1 inh inactive[13.5 µM].
`CC(C)OC(=O)c1cc2c(=O)[nH]c(C(Cl)(Cl)Cl)nc2o1` gave ALDH1A1 inh inactive.
Screening CNC(=O)c1c(NC(=O)c2nc3ccccc3s2)sc2c1CCC2 returned HPGD inh 28.2µM, ALDH1A1 inh inconclusive and IMPase inh inactive.
For CC(=O)OCCNc1cc(Sc2nc3ccccc3[nH]2)c2nonc2c1[N+](=O)[O-] the results were HPGD inh 3.2µM, ALDH1A1 inh inactive and IMPase inh inactive.
CC1(C)C(c2ccccc2)=NC(c2ccc(Br)cc2)N1O (stereo unspecified) was read as ALDH1A1 inh inactive.
Cc1ccc(C(=O)O/N=C2\CC3CCC2(C)C3(C)C)cc1 (stereo unspecified) was read as HPGD inh inactive, ALDH1A1 inh 13µM and IMPase inh inactive[0.0738 µM].
`CSc1cccc(NC(=S)N(CCCN2CCC(C)CC2)Cc2cccs2)c1` gave ALDH1A1 inh inactive.
O=c1c2cnn(-c3ccccc3)c2nnn1/N=C/c1cccnc1 was read as HPGD inh inactive, ALDH1A1 inh 0.4µM and IMPase inh inactive.
CCCCOC(=O)c1ccc(NC(=S)NC(=O)c2c(Cl)cnn2CC)cc1 was read as HPGD inh inactive, ALDH1A1 inh 3.5µM and IMPase inh inactive.
`N#Cc1c(NC(=O)C2CC(c3ccccc3O)=NO2)sc2c1CCC2` (stereo unspecified) gave HPGD inh 25.1µM, ALDH1A1 inh 11.2µM and IMPase inh inactive.
Cn1nc(C(=O)Nc2nc3ccccc3[nH]2)ccc1=O was read as ALDH1A1 inh inactive.
Screening COc1ccccc1N(C)S(=O)(=O)c1ccc(C(=O)OCC(=O)N2CCC2)cc1 returned ALDH1A1 inh inactive.
Screening CC1=C(C(=O)OC(C)C)C(c2cccs2)N2C(=O)C(C)SC2=N1 (stereo unspecified) returned HPGD inh inactive, ALDH1A1 inh inactive and IMPase inh inactive.
Screening CC(=O)C1=C(C)NC(SCC(=O)c2ccc(F)cc2)=C(C#N)C1CC(C)C (stereo unspecified) returned HPGD inh 22µM and ALDH1A1 inh inactive.
Screening Cc1c(Cl)cccc1NC(=S)N=Nc1c(O)n(CN2CCOCC2)c2ccccc12 returned HPGD inh inactive and ALDH1A1 inh inconclusive.
For CCOC(=O)c1ccc(-n2c(CN3CCC(C(N)=O)CC3)nc3ccc([N+](=O)[O-])cc3c2=O)cc1 the results were ALDH1A1 inh 8.91µM.
`COc1cc(/C=C2/CCC/C(=C\c3cc(O)c(OC)c(Cl)c3)C2=O)cc(Cl)c1O` gave HPGD inh inactive, ALDH1A1 inh 14µM and IMPase inh inactive.
`Cc1cc(C)nc(N=Nc2c(O)n(Cc3ccc(Cl)cc3)c3ccccc23)n1` gave HPGD inh inactive and ALDH1A1 inh inactive.
For COC(=O)CSc1nc(C)cc(C(F)(F)F)c1C#N the results were HPGD inh inactive, ALDH1A1 inh inactive and IMPase inh inactive.
`CCN(C(=O)c1cc2ccccc2oc1=O)c1ccccc1` gave HPGD inh inactive, ALDH1A1 inh inactive and IMPase inh inactive.
For COc1ccc(-c2cc(=O)c3ccccc3s2)cc1 the results were HPGD inh 7.9µM, ALDH1A1 inh inconclusive and IMPase inh inactive.
`Cc1ccc(NCCC(=O)c2cccs2)cc1` gave ALDH1A1 inh 0.89µM.
Screening Cc1cc(C)nc(/N=C2\NC(=O)CC(C(=O)O)N2c2ccc(C)c(C)c2)n1 (stereo unspecified) returned ALDH1A1 inh inactive.
CC(=O)OCCSc1c(-c2ccccc2)c2cc(Cl)ccc2[nH]c1=O was read as ALDH1A1 inh 14µM and IMPase inh inactive.
For NC(=S)Nc1cc2ccccc2c2ccccc12 the results were HPGD inh inactive, ALDH1A1 inh 0.4µM and IMPase inh inactive.
Screening CC1(C)Cc2noc(N)c2C(C)(C)N1OC(=O)c1ccco1 returned HPGD inh inactive, ALDH1A1 inh inactive and IMPase inh inactive.
`CC12CCC(C(=O)Nc3cc(Cl)ccc3Cl)(C(Br)C1=O)C2(C)C` (stereo unspecified) gave HPGD inh inactive and ALDH1A1 inh inconclusive.
CC(=O)O[C@@]1(C(C)=O)CCC2C3C=C(Cl)C4=CC(=O)C5CC5[C@@]4(C)C3CC[C@]21C (stereo partly specified) was read as HPGD inh inactive and ALDH1A1 inh inactive.
O=C(NCC1CCCO1)c1onc(CSc2cccc3ccccc23)c1C(=O)O (stereo unspecified) was read as HPGD inh inconclusive, ALDH1A1 inh inactive and IMPase inh inactive.
`CC(=O)OCC1C2CC[C@H]3C(OCc4ccc(F)cc4C(F)(F)F)OC[C@]4(C)[C@H]3C2=C(CN4C(=O)OC(C)(C)C)[C@H](C)C1COC(C)=O` (stereo partly specified) gave HPGD inh inactive and ALDH1A1 inh inactive.
`Oc1[nH]c2ccccc2c1C=Nc1ccc2c(c1)OCO2` gave HPGD inh inactive, ALDH1A1 inh inconclusive and IMPase inh inactive.
O=C(CN1C(=O)C2C3CCC(C3)C2C1=O)N1CCN(Cc2ccccc2)CC1 (stereo unspecified) was read as ALDH1A1 inh inactive.
For COc1ccc(C(=O)Nc2ccc(N3CCN(C(=O)C(C)C)CC3)cc2)cc1[N+](=O)[O-] the results were HPGD inh inactive and ALDH1A1 inh inactive.
CCSc1oc(-c2ccco2)nc1S(=O)(=O)c1ccccc1 was read as HPGD inh inactive, ALDH1A1 inh inconclusive and IMPase inh inactive.
Screening C/C(=N\NC(=S)NC(C)C)c1cccc([N+](=O)[O-])c1 returned HPGD inh inactive and ALDH1A1 inh inactive.
`CC(=O)c1ccc(NC(=O)COc2ccc3c(c2)OCO3)cc1` gave ALDH1A1 inh inactive.
Cc1ccccc1SCCNC(=O)c1ccccc1Br was read as ALDH1A1 inh inactive.
`O=C(CCc1ccccc1)NNC(=O)c1cccc(F)c1` gave ALDH1A1 inh inactive.
